HT1080-NT tox – kills 2HG-producing HT-1080-NT fibrosarcoma cells; hit rate 1.6% among 360,000; HT-1080-NT fibrosarcoma viability, CellTiter-Glo ATP luminescence, 48 h; Potency, µM (doses to about 46.1 µM), for inactives: at the highest dose activity, negative = less viability, most hits filed as cytotoxic;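 further: NT is the 2HG producing partner of a matched IDH1 knockdown line; potency means the concentration at half of the fitted maximal effect; 0% = DMSO-treated cells and -100% = media-only wells without cells; nearly all actives have a fitted effect of over 55% in size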
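HT-1080-NT; 750 cells/well; 5% FBS RPMI; 48 h compound, 37 degrees C; CellTiter-Glo luminescence; curve fitting and curve-class assignment.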
HT1080 IDH1KD tx – toxicity to HT-1080 IDH1 knockdown cells (counter line) | HT-1080 IDH1 knockdown viability, ATP luminescence, 48 h | Potency, µM (highest dose often 46.1 µM), for inactives: at the top dose activity, negative = toxicity, most hits filed as cytotoxic | hit rate 2% among 360,000 | AID 686971;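 further: potency means the concentration at half of the fitted maximal effect; 0% = DMSO wells and -100% = cell-free medium wells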
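Cytotoxicity counter-line: IDH1KD HT-1080, 48 h, CellTiter-Glo. Curves classed by r2, magnitude and activity.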
DT40 TDP1 no CPT – qHTS for Inhibitors of human tyrosyl-DNA phosphodiesterase 1 (TDP1): qHTS in cells in absence of CPT; Potency, µM (highest dose often 46.2 µM), for the others: at the highest dose activity change, negative = growth inhibition, hits mostly inhibitors; DT40 Tdp1-/- hTDP1 cells, no CPT, ATP luminescence, 48 h; AID 686978, 2013; hit rate 15% among 420,000; further: potency means the concentration at half of the fitted maximal effect; nearly all actives have a fitted effect of over 55% in size
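Camptothecin absent (DMSO only). Human TDP1-complemented DT40 knockout cells, 400 cells/well, 37 °C for minimum 48 hr; ATP measured via CellTiter-Glo, 30 min dark incubation, luminescence.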
TDP1 cell CPT – growth inhibition of DT40 Tdp1-/-;hTDP1 cells with camptothecin (screen for TDP1 inhibitors); chicken DT40 Tdp1-/-;hTDP1 cells + 20 nM CPT, ATP luminescence, 48 h; AID 686979; hit rate 12% among 420,000; Potency, µM (titrated, usually from 46.2 µM), inactives show top-dose activity change, negative = growth inhibition, usual class: inhibitors; further: potency means the concentration at half of the fitted maximal effect; nearly all actives have a fitted effect of over 55% in size
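Chicken DT40 Tdp1-/- cells stably complemented with human TDP1 were seeded at 400 cells/well in medium containing 20 nM camptothecin, exposed to pin-transferred compounds, and grown at 37 °C for at least 48 hr. Viability was read as ATP luminescence.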
IL1B secr inh – inhibitors of inflammasome signaling (IL-1 beta secretion); THP-1 LPS/ATP IL-1B secretion, AlphaLISA, 16 h; stronger effect = lower value; hit rate 4.7% among 360,000; AID 743279; activity change, % at 57.5 µM; in the data active means activity change below about -50%; inconclusive means mostly about -30% to -49%
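THP-1 cells pretreated 1 hr with compounds (up to 57.5 uM final), then stimulated with LPS (250 ng/mL final) plus ATP (1.25 mM final); secreted IL-1B measured by AlphaLISA after 16 hr, decreased signal indicating inhibition.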
* hit, by the source's call. An excerpt weighted towards active compounds, which were near 19% of everything screened. Unless noted, the call rests on the fitted dose curve; in most records, active means well fitted curve in the direction sought with a large enough effect; inconclusive means small, poorly fitted or top-dose-only effect, or another doubt; inactive means no such curve, though single readings can be large; an effect the other way counts as inactive or inconclusive. Unless noted, on the % scale 0 is the no-effect control and ±100 the full control effect.

For COc1ccc(CCC(=O)N2CCN(c3ccc([N+](=O)[O-])cc3)CC2)cc1OC the results were HT1080-NT tox 0%, HT1080 IDH1KD tx -9%, DT40 TDP1 no CPT 15µM*, TDP1 cell CPT inconclusive and IL1B secr inh inconclusive.
`CC(C)N=C(NS(=O)(=O)c1ccccc1)C(Cl)(Cl)Cl` gave HT1080-NT tox 7.3µM*, HT1080 IDH1KD tx 7.3µM*, DT40 TDP1 no CPT 2.9µM*, TDP1 cell CPT 2.9µM* and IL1B secr inh -96*.
For NC(=O)c1cc([N+](=O)[O-])ccc1NCc1cccnc1 the results were HT1080-NT tox 4%, HT1080 IDH1KD tx 28%, DT40 TDP1 no CPT inconclusive, TDP1 cell CPT -26% and IL1B secr inh 28.
For Cc1cc(C)c2c(=O)n3c(nc2c1)C(Cc1ccccc1)NC(=O)c1cc2ccccc2cc1-3 (configuration not stated) the results were HT1080-NT tox -26%, HT1080 IDH1KD tx -11%, DT40 TDP1 no CPT inconclusive, TDP1 cell CPT inconclusive and IL1B secr inh 35.
Screening CN1CCN(S(=O)(=O)c2cccc(C(=O)N3CCN(c4ccccc4)CC3)c2)CC1 returned HT1080-NT tox 0%, HT1080 IDH1KD tx 0%, DT40 TDP1 no CPT 13%, TDP1 cell CPT -18% and IL1B secr inh 3.
For CCc1nc2c(OCC(N)=O)cccn2c1N(C)C(=O)c1cccs1 the results were HT1080-NT tox inconclusive, HT1080 IDH1KD tx 8%, DT40 TDP1 no CPT -5%, TDP1 cell CPT -6% and IL1B secr inh 42.
Screening Cc1cccc(NC(=O)c2ccc([N+](=O)[O-])s2)n1 returned HT1080-NT tox inconclusive, HT1080 IDH1KD tx inconclusive, DT40 TDP1 no CPT 5.8µM*, TDP1 cell CPT 8.2µM* and IL1B secr inh 12.
For CC(=O)N1c2ccc(S(=O)(=O)NCCC(=O)NCCc3ccc(Cl)cc3)cc2CC1C (configuration not stated) the results were HT1080-NT tox -17%, HT1080 IDH1KD tx -10%, DT40 TDP1 no CPT inconclusive, TDP1 cell CPT 16µM* and IL1B secr inh 16.
Cc1cc(-c2nn(-c3ccccc3F)cc2CN2CCN(c3ccncc3)CC2)c(C)s1 was read as HT1080-NT tox 21µM*, HT1080 IDH1KD tx inconclusive, DT40 TDP1 no CPT inconclusive, TDP1 cell CPT inconclusive and IL1B secr inh -85*.
Screening CCOC(=O)C(Oc1ccc2c(-c3ccc(OC)cc3)cc(=O)oc2c1C)c1ccccc1 (configuration not stated) returned HT1080-NT tox -15%, HT1080 IDH1KD tx -6%, DT40 TDP1 no CPT inconclusive, TDP1 cell CPT 16µM* and IL1B secr inh 8.
Screening CCOc1ccc(C(=O)NCCC(=O)N2CCC3(CC2)NCCc2[nH]cnc23)cc1OCC returned HT1080-NT tox 6%, HT1080 IDH1KD tx 10%, DT40 TDP1 no CPT 14%, TDP1 cell CPT 1% and IL1B secr inh -1.
NC(N)=N/N=C(\N=Nc1ccccc1)c1ccc(Cl)cc1 was read as HT1080-NT tox inconclusive, HT1080 IDH1KD tx -9%, DT40 TDP1 no CPT 13µM*, TDP1 cell CPT 13µM* and IL1B secr inh -113*.
For CC(C)c1ccc(/C=C2\SC(N3CCOCC3)=NC2=O)cc1 the results were HT1080-NT tox 1%, HT1080 IDH1KD tx -29%, DT40 TDP1 no CPT inconclusive, TDP1 cell CPT inconclusive and IL1B secr inh -65*.
`CC(=O)N1CCN(C(=O)c2cc(S(=O)(=O)N(C)c3ccc(F)cc3)ccc2Cl)CC1` gave HT1080-NT tox 4%, HT1080 IDH1KD tx 0%, DT40 TDP1 no CPT inconclusive, TDP1 cell CPT inconclusive and IL1B secr inh 10.
COc1ccc(S(=O)(=O)N2CCCCC2)cc1C(=O)Nc1cc(C)on1 was read as HT1080-NT tox -8%, HT1080 IDH1KD tx 4%, DT40 TDP1 no CPT -9%, TDP1 cell CPT -21% and IL1B secr inh -20.
For Cn1cc(C(CO)Cc2ccccc2)c2ccccc21 (configuration not stated) the results were HT1080-NT tox 3%, HT1080 IDH1KD tx 3%, DT40 TDP1 no CPT inconclusive, TDP1 cell CPT inconclusive and IL1B secr inh 20.
For CCOc1ccc(-c2n[nH]c(C)c2-c2ccccc2OC)c(O)c1 the results were HT1080-NT tox inconclusive, HT1080 IDH1KD tx inconclusive, DT40 TDP1 no CPT inconclusive, TDP1 cell CPT 13µM* and IL1B secr inh -55*.
Screening COc1ccc(OC(=O)c2ccc(OC)c(S(=O)(=O)N3CCOCC3)c2)cc1 returned HT1080-NT tox 2%, HT1080 IDH1KD tx -1%, DT40 TDP1 no CPT 17%, TDP1 cell CPT -2% and IL1B secr inh 13.
`O=C(Nc1cccc(F)c1)N1CCCC2(CCN(C(=O)c3cnccn3)CC2)C1` gave DT40 TDP1 no CPT -1% and TDP1 cell CPT 17%.
`C=CCC[C@@H](Cc1ccc(F)cc1)C(=O)OC[C@@H](NC(=O)[C@@H](CC=C)CC(=O)N[C@H](CO)Cc1ccccc1)C(C)(C)C` gave HT1080-NT tox inconclusive, HT1080 IDH1KD tx -20%, DT40 TDP1 no CPT 16µM*, TDP1 cell CPT 23µM* and IL1B secr inh 12.
Screening C[C@@H]1Cn2cnc(C(=O)N[C@@H](C)c3ccccc3)c2C(=O)N1 returned HT1080-NT tox 4%, HT1080 IDH1KD tx 3%, DT40 TDP1 no CPT inconclusive, TDP1 cell CPT 9% and IL1B secr inh 15.
Screening O=C(COC(=O)/C=C/c1ccccc1[N+](=O)[O-])NC1CC1 returned HT1080-NT tox 5%, HT1080 IDH1KD tx 1%, DT40 TDP1 no CPT 21µM*, TDP1 cell CPT inconclusive and IL1B secr inh 11.
Screening CC1(Cc2ccc(Cl)cc2)C(=O)Nc2ccc(-c3ccc(F)c(Cl)c3)cc21 (configuration not stated) returned HT1080-NT tox inconclusive, HT1080 IDH1KD tx inconclusive, DT40 TDP1 no CPT inconclusive, TDP1 cell CPT inconclusive and IL1B secr inh -19.
Screening O=C(c1ccccc1)N1CCC(c2nc3c(nnn3Cc3ccccc3Cl)c(=O)[nH]2)CC1 returned HT1080-NT tox inconclusive, HT1080 IDH1KD tx inconclusive, DT40 TDP1 no CPT -15%, TDP1 cell CPT 3% and IL1B secr inh -17.
For O=C(COC(=O)c1ccco1)NCc1ccc(F)cc1 the results were HT1080-NT tox 17%, HT1080 IDH1KD tx 13%, DT40 TDP1 no CPT -17%, TDP1 cell CPT 4% and IL1B secr inh -1.
Screening COc1ccc(C)cc1NC(=O)CN1C(=O)C2CC=CCC2C1=O (configuration not stated) returned HT1080-NT tox 4%, HT1080 IDH1KD tx 4%, DT40 TDP1 no CPT 23%, TDP1 cell CPT -3% and IL1B secr inh 5.
